Reference: PubChem BioAssay (NCI)
The panel holds about 83,000 compounds, 20% with a hit somewhere; the sample as a whole holds those more often.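 Negative percent growth values reflect cell death: -40 means 40% of the cells present at the start died, and -100 means all died.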 Activity calls are given as the source filed them. How the source made its calls: active means growth percent below 10; inactive means the rest.

Assays:
Experiment in all cases: NCI-60 one-dose screen, 48 h (100 = growth as untreated, 0 = no growth, -100 = all killed)
Details in all cases: 10 µM unless noted
[1] = tested on: NCI-H23 lung
[2] = tested on: NCI-H226 lung
[3] = tested on: NCI-H322M lung
[4] = tested on: HOP-62 NSCLC
[5] = tested on: NCI-H460 lung
[6] = tested on: HOP-92 NSCLC
[7] = tested on: NCI-H522 lung
[8] = tested on: A549/ATCC NSCLC
[9] = tested on: 786-0 renal
[10] = tested on: COLO 205 colon

Measured: growth

S=C(c1ccc2c(c1)OCO2)N1CCN(c2ccccc2Cl)CC1
inactive: [1] 101% | [2] 87.9% | [3] 103% | [4] 102% | [5] 102% | [6] 67.3% | [7] 74.8% | [8] 98.2% | [9] 92.4% | [10] 97.1%

O=[N+]([O-])c1ccc(Sc2cccc[n+]2[O-])c2nonc12
active: [7] -70.8% | [10] -67.3%
inactive: [1] 73.2% | [2] 102% | [3] 104% | [4] 101% | [5] 56.8% | [6] 96.4% | [8] 59% | [9] 92.6%

COCCN(C(=O)c1ccc(F)cc1F)c1c(N)n(Cc2ccccc2)c(=O)[nH]c1=O
inactive: [1] 95.4% | [2] 94.7% | [3] 99.8% | [4] 103% | [5] 116% | [6] 59.3% | [7] 98.3% | [8] 101% | [9] 102% | [10] 124%

O=c1c2cc(F)ccc2sc2c(Nc3cccnc3)nc3ccccc3c12
inactive: [1] 78.8% | [2] 90.5% | [3] 88.8% | [4] 96.1% | [5] 68.5% | [6] 75.1% | [7] 94.3% | [8] 73.7% | [9] 86.9% | [10] 85%

Cc1ccc2nc3ccccc3c(NCc3ccccc3)c2c1
inactive: [1] 35.8% | [2] 49.8% | [3] 40.8% | [4] 43.5% | [5] 17.1% | [7] 37% | [8] 40.2% | [9] 34.3%
active: [6] -6.69% | [10] 8.06%

O=C(Nc1cccc2c(O)c(N=Nc3ccc(S(=O)(=O)Nc4nccs4)cc3)cc(N=Nc3ccc(S(=O)(=O)Nc4nccs4)cc3)c12)C(Cl)Cl
inactive: [1] 103% | [2] 98.8% | [3] 89.7% | [4] 96.8% | [5] 73.4% | [6] 24.7% | [8] 92.2% | [9] 103% | [10] 99%
active: [7] -42.5%

COC1=CC(=O)C[C@@H](C)[C@]12Oc1c(Cl)c(OC)cc(OC)c1C2=O
inactive: [1] 93.5% | [2] 99.9% | [3] 105% | [4] 88.3% | [5] 110% | [6] 89.4% | [7] 80.5% | [8] 97.5% | [9] 99.2% | [10] 106%

CCN1CCN(c2nc(C)cc(NCc3cc(Nc4ccnc5cc(Cl)ccc45)ccc3F)n2)CC1
inactive: [1] 46.5% | [2] 69.1% | [3] 50.5% | [4] 12% | [6] 36% | [8] 28%
active: [5] -12.6% | [7] -14.8% | [9] -51.2% | [10] -56.4%

COc1ccc(NC(=O)CSc2nc(C)c(C(C)=O)n2-c2ccc([N+](=O)[O-])cc2)cc1
inactive: [1] 88.2% | [2] 89% | [3] 92.7% | [4] 95.7% | [5] 103% | [6] 112% | [7] 88.9% | [8] 90.6% | [9] 83.9% | [10] 102%

O=C(O)C1CCC(=O)N1C(=O)OCc1ccccc1 (stereo not given)
inactive: [1] 93.7% | [2] 94.1% | [3] 94% | [4] 94.2% | [5] 106% | [6] 98.7% | [7] 92.8% | [8] 96.7% | [9] 93% | [10] 124%

COc1cc2ncn3c(=O)c4c5c(sc4nc3c2cc1OC)CCCC5
inactive: [1] 91.4% | [2] 93.8% | [3] 96.9% | [4] 89.8% | [5] 100% | [6] 115% | [7] 80.1% | [8] 96.4% | [9] 105% | [10] 106%

O=S(=O)(Nc1cccc(Cl)c1)c1ccc(-c2cnc(C3CC3)o2)cc1
inactive: [1] 29.3% | [2] 40.9% | [3] 48.1% | [4] 31.9% | [5] 16.5% | [6] 20.5% | [8] 38.4% | [9] 28.4%
active: [7] -1.89% | [10] 0.342%

COc1cc(C(=O)c2cc(C)c3[nH]c4ccc(Cl)cc4c3c2C)cc(OC)c1OC
active: [5] 4.97%
inactive: [1] 13.8% | [2] 54.8% | [3] 33% | [4] 40% | [6] 38.6% | [7] 35.5% | [8] 19.6% | [9] 19.6% | [10] 11%

COc1ccc(OC)c(-c2c(C#N)c(-c3ccc(Cl)cc3)nc3c2c(-c2ccccc2)nn3-c2ccccc2)c1
inactive: [1] 102% | [2] 98.3% | [3] 95.7% | [4] 99.3% | [5] 103% | [6] 101% | [7] 86% | [8] 98.4% | [9] 98.1% | [10] 104%

FC(F)(F)c1cc(Nc2ccc3cc(OCCCN4CCOCC4)ccc3n2)ccc1Cl
active: [5] 6.76% | [7] -22.1% | [9] -64.5% | [10] -69.3%
inactive: [1] 36% | [2] 68.2% | [3] 66.4% | [4] 12.3% | [6] 26.1% | [8] 28.3%

O=C1/C(=C/c2ccccc2)CCc2nc3ccccc3c(/C=C/c3ccc(Cl)cc3)c21
inactive: [1] 85.5% | [2] 92.3% | [3] 94.6% | [4] 110% | [5] 93.4% | [6] 79.8% | [7] 71.1% | [8] 93.5% | [9] 99.8% | [10] 104%

CC(C)C(NC(=O)C1(NC(=O)OCc2ccccc2)CCCC1)C(=O)O (stereo not given)
inactive: [1] 99.6% | [2] 104% | [3] 106% | [4] 119% | [5] 100% | [6] 92% | [7] 88.9% | [8] 106% | [9] 104% | [10] 107%

N=C1C(c2nc(-c3ccc(Br)cc3)cs2)=C(O)CN1CC1CCCO1 (stereo not given)
inactive: [1] 88.8% | [2] 103% | [3] 103% | [4] 18.5% | [5] 60.2% | [6] 69.6% | [7] 99.6% | [8] 75.2% | [9] 61.7% | [10] 90.8%

Cc1ccc2nc(C)c(-c3nnc(SCc4ccc(C#N)cc4)o3)n2c1
inactive: [1] 85.3% | [2] 93.5% | [3] 90.7% | [4] 97.6% | [5] 102% | [6] 104% | [7] 97% | [8] 104% | [9] 72.2% | [10] 116%

COc1ccc(CNC(=O)C(O)C(Cc2ccccc2)NC(=O)c2[nH]c3ccccc3c(=O)c2C)cc1OC (stereo not given)
inactive: [1] 102% | [2] 98.1% | [3] 104% | [4] 102% | [5] 103% | [6] 110% | [7] 93% | [8] 103% | [9] 101% | [10] 123%

CCN(CC)c1nc(SCC(=O)Nc2nc3ccc(C)cc3s2)nc(-c2ccccc2)c1C#N
inactive: [1] 103% | [2] 86.2% | [3] 88.8% | [4] 91.9% | [5] 99.4% | [6] 55.4% | [7] 82.5% | [8] 79.4% | [9] 93.8% | [10] 102%

COC(=O)[C@]12CC[C@@H](C)[C@H](C)[C@@H]1C1=CC[C@@H]3[C@@]4(C)C(C=O)=C[C@@](C)(COC(=O)c5ccco5)[C@@H]4C(=O)C[C@@]3(C)[C@]1(C)CC2
active: [10] -59.5%
inactive: [1] 26.3% | [2] 22.5% | [3] 69.6% | [4] 31.6% | [5] 18.1% | [6] 31.8% | [7] 10.7% | [8] 10.1% | [9] 43.4%

CN(C)CC1=NC2SC=C(c3ccccc3)C2C(=O)N1CC#N (stereo not given)
inactive: [1] 102% | [2] 85.5% | [3] 89.2% | [4] 102% | [5] 115% | [7] 84.5% | [8] 96.3% | [9] 96.2% | [10] 130%
active: [6] -14.6%

Cn1c(-c2c(N)n(Cc3cccnc3)c3nc(C#N)c(C#N)nc23)nc2ccccc21
inactive: [1] 92.2% | [2] 98.4% | [3] 77% | [4] 95.3% | [5] 106% | [7] 76.4% | [8] 94.6% | [9] 91% | [10] 117%
active: [6] 2.81%
